AmpC detergent: blocks E. coli AmpC beta-lactamase in detergent assay. P00811. 0.041% of 370,000 active. AmpC hydrolysis of nitrocefin, absorbance 480 nm, 0.01% Triton. Potency, µM (highest dose often 114 µM), for inactives: at the top dose activity change, negative = inhibition, most hits filed as inhibitors;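 further: 0% = no-compound wells and -100% = no-enzyme wells; nearly all actives have a fitted effect of over 25% in size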
Target sequence (P00811 whole entry, looked up): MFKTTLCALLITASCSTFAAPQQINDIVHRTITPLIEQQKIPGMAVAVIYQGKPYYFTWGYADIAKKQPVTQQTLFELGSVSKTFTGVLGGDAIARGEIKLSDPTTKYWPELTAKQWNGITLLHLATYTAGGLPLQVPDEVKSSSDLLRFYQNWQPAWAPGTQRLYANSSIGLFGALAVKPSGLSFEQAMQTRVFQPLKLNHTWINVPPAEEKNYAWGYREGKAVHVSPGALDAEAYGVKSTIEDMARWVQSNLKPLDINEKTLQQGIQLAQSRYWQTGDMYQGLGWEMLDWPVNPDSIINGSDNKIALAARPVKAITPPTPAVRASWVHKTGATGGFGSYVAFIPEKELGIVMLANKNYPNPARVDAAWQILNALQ
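20 mM phosphate pH 7.0 + 0.01% (detergent screen) or 0.0001% Triton X-100; 5.3 nM AmpC reagent; cpd preinc 15 min RT; nitrocefin (800 uM stock) to start; A480 q20 s × 4 min; Activity was normalised to no-enzyme and no-compound control wells.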
Pf growth 48h: inhibits P. falciparum growth in the first generation, 48 h; Potency, µM (titrated, usually from 28.7 µM), without a hit: at the top dose activity change, negative = inhibition, actives largely listed as inhibitors; P. falciparum luciferase growth in erythrocytes, 48 h; 5.9% of 310,000 active; further: on the % scale 0 is the no-effect control and ±100 the full control effect
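Firefly luciferase activity from engineered P. falciparum reports growth; inhibitors lower the luminescent signal. Cultures contained 2% hematocrit erythrocytes at 0.1% final parasitemia.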
SARS PLP yeast: SARS-CoV PLP inhibition in yeast | AID 485353 | S. cerevisiae expressing SARS-CoV PLpro, growth rescue | Potency, µM (titrated, usually from 32.9 µM), without a hit: at the top dose activity, positive = growth rescue, hits mostly activators | 0.19% of 330,000 active; calls by dose curve; further: 0% is about no effect; nearly all actives have a fitted effect of over 55% in size
Sm TGR block: inhibitors of Schistosoma mansoni thioredoxin glutathione reductase. AID 485364. 3% of 360,000 active. Potency, µM (titrated, usually from 114 µM), without a hit: top-dose activity change, negative = inhibition, hits mostly inhibitors. purified TGR, DTNB reduction, TNB absorbance 405 nm; further: on the % scale 0 is the no-effect control and ±100 the full control effect; nearly all actives have a fitted effect of over 60% in size
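Kinetic colorimetric format: TGR-catalysed, NADPH-driven DTNB reduction monitored via TNB absorbance. Enzyme dispensed at 20 nM; compound exposure 15 min at room temperature before reaction start.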
AmpC inh no detg: blocks E. coli AmpC beta-lactamase in detergent-free assay; Potency, µM (top dose mostly 57.1 µM), for the others: top-dose activity change, negative = inhibition, most hits filed as inhibitors; AID 485341; P00811; AmpC nitrocefin hydrolysis, absorbance 480 nm, 0.0001% Triton; 0.52% of 330,000 active;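 further: plate controls were no compound for no effect and no enzyme for full effect; nearly all actives have a fitted effect of over 20% in size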
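20 mM phosphate pH 7.0 + 0.01% (detergent screen) or 0.0001% Triton X-100; 5.3 nM AmpC reagent; cpd preinc 15 min RT; nitrocefin (800 uM stock) to start; A480 q20 s × 4 min; Activity was normalised to no-enzyme and no-compound control wells.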
Pf growth 96h: P. falciparum growth inhibition at 96 hour, primary screen for plastid delayed-death inhibitors. AID 504834. P. falciparum luciferase reporter growth, 96 h. 6.9% of 320,000 active. Potency, µM (top dose mostly 28.7 µM), inactives show top-dose activity change, negative = inhibition, hits mostly inhibitors; further: on the % scale 0 is the no-effect control and ±100 the full control effect
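Parasite growth measured via integrated firefly luciferase reporter in P. falciparum. Infected erythrocytes at 2% hematocrit, 0.05% parasitemia final were treated 96 hours at 37 C under 5% CO2, and luminescence was read.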
An asterisk follows results filed as active; ? = inconclusive; nt = not tested or not shown; [ ] = remark or other dose. Only some compounds are listed: those with a hit (about 12% of all), similar ones and a draw of the others. Unless noted, the call rests on the fitted dose curve; in most records, active means well fitted curve in the direction sought with a large enough effect; inconclusive means small, poorly fitted or top-dose-only effect, or another doubt; inactive means no such curve, though single readings can be large; an effect the other way counts as inactive or inconclusive. Potency means the concentration at half of the fitted maximal effect.

SMILES	AmpC detergent	Pf growth 48h	SARS PLP yeast	Sm TGR block	AmpC inh no detg	Pf growth 96h
O=C(O)/C(=C\c1ccc(Cl)cc1)c1ccc(F)cc1	1%	0%	-3%	-7%	-26%	6%
O=C(N/N=C/c1sc(=O)n(-c2ccccc2)c1Cl)c1ccccc1	-6%	?	-11%	?	-25%	2.3µM*
COc1ccc(OC)c(NC(=O)[C@H](CSCc2ccccc2)N2Cc3ccccc3C2=O)c1	1%	nt	nt	-1%	nt	nt
COC(=O)C1CCN(S(=O)(=O)CCNC(=O)c2ccc(F)cc2)CC1	-10%	-12%	1%	0%	-19%	-13%
Cc1ccc(NC(=O)CN(C)C2CCCCC2)cc1Cl	-5%	-15%	4%	8%	31%	?
COc1ccc(-c2c3c(cc4ncn(Cc5ccccc5)c24)COC3=O)cc1	4%	?	0%	32µM*	-18%	1%
COc1ccc(NC(c2ccc(F)cc2)c2nnc(-c3ccccc3Cl)o2)cc1Cl (configuration not stated)	14%	nt	nt	-1%	nt	nt
O=C(Nc1cccc(Cl)c1)N1CCN(C2c3ccccc3-c3ccccc32)CC1	11%	9.3µM*	-1%	-21%	-37%	?
Cc1ccc(-n2nc3c(=O)n(CCCC(=O)NCc4ccc(F)cc4)nc(C)c3c2C)cc1	-1%	8.3µM*	0%	2%	98%	13%
O=C(O)CSc1nnc(CNc2cccc(C(F)(F)F)c2)n1Cc1ccco1	-4%	18%	3%	0%	-21%	6.6µM*
CCC(CC)C(=O)N1c2ccccc2C(C)(c2ccccc2)CC1(C)C (configuration not stated)	17%	nt	nt	13%	nt	nt
CCOc1ccc(CCNC(=O)CN2CCN(Cc3ccccc3F)C2=O)cc1OCC	?	?	5%	16%	49%	1.5µM*
Fc1ccccc1CSc1nc2ncc(Br)cc2[nH]1	?	nt	-1%	0%	-27%	13µM*
Nc1ccc2cc3ccc(N)cc3nc2c1	nt	3.8µM*	nt	nt	nt	2.4µM*
CC(=O)Nc1ccc(NC(=O)C2CCCN2S(=O)(=O)c2ccc3c(c2)CCCC(=O)N3)cc1 (configuration not stated)	3%	nt	nt	-16%	nt	nt
COc1ccc(-n2nc(C(=O)NCC(=O)N3CCC4(CC3)OCCO4)c3ccccc3c2=O)cc1	?	5%	1%	-12%	51%	3%
Cn1c(SCC(=O)N/N=C/C=C\c2ccco2)nc2ccccc21	-2%	?	1%	22µM*	-9%	?
CC(=O)Oc1ccc(N2C(=O)C3C4C=CC(O4)C3C2=O)cc1 (configuration not stated)	6%	-5%	-66%	7.1µM*	-17%	10%
Cc1ccc(-c2nc(S(=O)(=O)c3ccc(C)cc3)c(N3CCCCC3)o2)cc1	1%	nt	nt	8.9µM*	nt	nt
CCCc1cc(=O)[nH]c2nnc(SCC(=O)Nc3ccc(NC(C)=O)cc3)n12	-12%	2%	nt	0%	-1%	?
CC(/C=C/c1ccco1)=N/NC(=O)CNc1ccccc1C	-11%	-10%	0%	35µM*	-14%	?
COC(=O)C1=C(C)NC2=C(C(=O)CC(C)(C)C2)C1c1ccccn1 (configuration not stated)	1%	-4%	21%	1%	-15%	9.3µM*
CS(=O)(=O)c1cccc(S(=O)(=O)N2CCN(c3ccccn3)CC2)c1	-2%	-25%	2%	-14%	5%	-29%
CC(C)(C)OC(=O)N1CCC(c2c(C(=O)N3CCN(C(=O)c4ccco4)CC3)cnn2-c2cccc(Cl)c2)CC1	-2%	12µM*	2%	-33%	202%	1%
CCOc1cccc(C(=O)Nc2ccccc2C(=O)N2CCOCC2)c1	-11%	?	-4%	0%	-14%	23%
SMILES	AmpC detergent	Pf growth 48h	SARS PLP yeast	Sm TGR block	AmpC inh no detg	Pf growth 96h
COc1cccc(/C=N/Nc2nc(-c3cccnc3)nc3ccccc23)c1	5%	?	-2%	4%	33%	?
COc1cccc(/C=N/n2nnnc2N)c1	-10%	0%	0%	8%	-10%	3%
CCOC(=O)Cc1csc(NC(=O)CSc2ncnc3c2cnn3-c2ccccc2Cl)n1	-13%	7.4µM*	-14%	5%	66%	nt
COC(=O)c1ccc(S(=O)(=O)N2CCN(C(c3ccccc3)c3ccccc3)CC2)n1C	9%	10µM*	-1%	13%	27%	?
Oc1c(C(c2ccccn2)N2CCCCC2)cc(Cl)c2cccnc12 (configuration not stated)	?	?	-25%	3.5µM*	-14%	?
CCn1c(SCC(=O)Nc2cc(Cl)ccc2OC)nc2c([nH]c3ccccc32)c1=O	-1%	nt	nt	9%	nt	nt
C=C(C)COc1ccc2c(C)c(CCC(=O)N3C[C@H]4C[C@@H](C3)c3cccc(=O)n3C4)c(=O)oc2c1	?	?	-3%	-19%	162%	2.6µM*
O=C(CCN1C(=O)c2ccccc2S1(=O)=O)N1CCN(c2ccccc2F)CC1	-7%	-24%	-2%	1%	25%	19%
COc1cccc(C(=O)N(Cc2cc3cc(C)ccc3[nH]c2=O)C(C)C)c1	-1%	7.4µM*	1%	-4%	34%	3.7µM*
O=C(CCc1nc2ccccc2c(=O)[nH]1)NNC(=O)COc1cccc(F)c1	4%	3%	1%	-3%	-9%	-16%
Cc1cc(C)n(-c2nnc(NCc3ccc(Cl)cc3)nn2)n1	4%	?	-4%	0%	-11%	2.1µM*
COc1ccc2nc(-c3ccccc3)cc(C(=O)N3CCC3)c2c1	-1%	?	1%	-27%	42%	?
O=C(Nc1ccc(-n2cccc2)cc1)C1CC1	?	12µM*	-5%	-2%	-14%	-23%
COc1cccc(NC(=O)CSC2=Nc3ccccc3C3=NC(CC(=O)NCCc4ccccc4)C(=O)N23)c1 (configuration not stated)	3%	nt	nt	1%	nt	nt
O=C1Oc2ccccc2C(=O)/C1=C\N1CCN(c2ccccc2)CC1	1%	5%	7%	-21%	-38%	8%
CCCN(Cc1cccs1)C(=O)Nc1cc(C)ccc1OC	10%	nt	nt	2%	nt	nt
COc1ccc(N=C2SC(CC(=O)Nc3ccc(F)cc3)C(=O)N2Cc2ccco2)cc1 (configuration not stated)	?	?	-2%	?	-19%	?
CCOc1ccccc1NC(=O)Cn1c(=O)n(Cc2ccccc2)c(=O)c2c(C)c(C)sc21	7%	nt	nt	-1%	nt	nt

Compound activity (PubChem)
